# According to ChEMBL document CHEMBL1961873, “Compounds: GSK PKIS; Assays: Nanosyn kinase panel” (2012):
# Tests used:
# [1] = molecular target: Glycogen synthase kinase-3 alpha (Homo sapiens) (UniProt P49840); details: at 0.1 µM
# [2] = molecular target: Glycogen synthase kinase-3 alpha (Homo sapiens) (UniProt P49840); details: at 1 µM
# [3] = molecular target: Glycogen synthase kinase-3 beta (Homo sapiens) (UniProt P49841); details: at 0.1 µM
# [4] = molecular target: Glycogen synthase kinase-3 beta (Homo sapiens) (UniProt P49841); details: at 1 µM
# [5] = molecular target: Homeodomain-interacting protein kinase 1 (Homo sapiens) (UniProt Q86Z02); details: at 0.1 µM
# [6] = molecular target: Homeodomain-interacting protein kinase 1 (Homo sapiens) (UniProt Q86Z02); details: at 1 µM
# [7] = molecular target: Homeodomain-interacting protein kinase 4 (Homo sapiens) (UniProt Q8NE63); details: at 0.1 µM
# Homeodomain-interacting protein kinase 4 (Homo sapiens), sequence (Q8NE63 whole entry): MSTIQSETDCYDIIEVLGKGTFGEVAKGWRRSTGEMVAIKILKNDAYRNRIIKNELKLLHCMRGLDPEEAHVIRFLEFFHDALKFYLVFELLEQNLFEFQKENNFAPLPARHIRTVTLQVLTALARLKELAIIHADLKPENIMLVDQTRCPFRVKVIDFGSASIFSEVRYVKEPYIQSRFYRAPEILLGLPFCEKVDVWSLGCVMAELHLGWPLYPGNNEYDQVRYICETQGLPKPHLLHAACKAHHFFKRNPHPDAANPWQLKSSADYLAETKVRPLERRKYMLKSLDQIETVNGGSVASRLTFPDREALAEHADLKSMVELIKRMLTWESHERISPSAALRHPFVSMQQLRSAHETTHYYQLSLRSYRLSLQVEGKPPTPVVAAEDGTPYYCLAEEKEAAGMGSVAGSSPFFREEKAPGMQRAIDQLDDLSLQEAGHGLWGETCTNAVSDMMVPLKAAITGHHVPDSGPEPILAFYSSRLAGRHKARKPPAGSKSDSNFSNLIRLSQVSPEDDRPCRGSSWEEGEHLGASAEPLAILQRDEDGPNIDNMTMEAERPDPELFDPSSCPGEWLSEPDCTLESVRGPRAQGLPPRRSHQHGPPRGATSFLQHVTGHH
# [8] = molecular target: Homeodomain-interacting protein kinase 4 (Homo sapiens) (UniProt Q8NE63); details: at 1 µM
# [9] = molecular target: Mitogen-activated protein kinase 9 (Homo sapiens) (UniProt P45984); details: at 0.1 µM
# [10] = molecular target: Mitogen-activated protein kinase 9 (Homo sapiens) (UniProt P45984); details: at 1 µM
# [11] = molecular target: Mitogen-activated protein kinase 1 (Homo sapiens) (UniProt P28482); details: at 0.1 µM
# [12] = molecular target: Mitogen-activated protein kinase 1 (Homo sapiens) (UniProt P28482); details: at 1 µM
# [13] = molecular target: Mitogen-activated protein kinase 3 (Homo sapiens) (UniProt P27361); details: at 0.1 µM
# [14] = molecular target: Mitogen-activated protein kinase 3 (Homo sapiens) (UniProt P27361); details: at 1 µM
# [15] = molecular target: SRSF protein kinase 3 (Homo sapiens) (UniProt Q9UPE1); details: at 0.1 µM
# [16] = molecular target: SRSF protein kinase 3 (Homo sapiens) (UniProt Q9UPE1); details: at 1 µM
# [17] = molecular target: Mitogen-activated protein kinase 14 (Homo sapiens) (UniProt Q16539); details: at 0.1 µM
# Mitogen-activated protein kinase 14 (Homo sapiens), sequence (Q16539 whole entry): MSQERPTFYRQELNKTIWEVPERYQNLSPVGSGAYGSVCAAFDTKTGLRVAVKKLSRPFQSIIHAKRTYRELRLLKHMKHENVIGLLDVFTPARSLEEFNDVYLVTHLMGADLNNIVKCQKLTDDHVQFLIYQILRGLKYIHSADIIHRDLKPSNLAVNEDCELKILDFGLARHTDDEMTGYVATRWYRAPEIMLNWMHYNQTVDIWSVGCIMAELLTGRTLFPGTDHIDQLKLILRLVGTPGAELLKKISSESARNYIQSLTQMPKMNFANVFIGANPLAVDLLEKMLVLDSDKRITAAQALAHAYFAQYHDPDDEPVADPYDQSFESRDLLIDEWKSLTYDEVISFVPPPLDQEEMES
# [18] = molecular target: Mitogen-activated protein kinase 14 (Homo sapiens) (UniProt Q16539); details: at 1 µM
# [19] = molecular target: Mitogen-activated protein kinase 11 (Homo sapiens) (UniProt Q15759); details: at 0.1 µM
# [20] = molecular target: Mitogen-activated protein kinase 11 (Homo sapiens) (UniProt Q15759); details: at 1 µM
# [21] = molecular target: Mitogen-activated protein kinase 13 (Homo sapiens) (UniProt O15264); details: at 0.1 µM
# [22] = molecular target: Mitogen-activated protein kinase 13 (Homo sapiens) (UniProt O15264); details: at 1 µM
# [23] = molecular target: Mitogen-activated protein kinase 12 (Homo sapiens) (UniProt P53778); details: at 0.1 µM
# [24] = molecular target: Mitogen-activated protein kinase 12 (Homo sapiens) (UniProt P53778); details: at 1 µM
# [25] = molecular target: SRSF protein kinase 1 (Homo sapiens) (UniProt Q96SB4); details: at 0.1 µM
# [26] = molecular target: SRSF protein kinase 1 (Homo sapiens) (UniProt Q96SB4); details: at 1 µM
# [27] = molecular target: Phosphatidylinositol 4,5-bisphosphate 3-kinase catalytic subunit alpha isoform (Homo sapiens) (UniProt P42336); details: at 0.1 µM
# Phosphatidylinositol 4,5-bisphosphate 3-kinase catalytic subunit alpha isoform (Homo sapiens), sequence (P42336 whole entry, canonical isoform): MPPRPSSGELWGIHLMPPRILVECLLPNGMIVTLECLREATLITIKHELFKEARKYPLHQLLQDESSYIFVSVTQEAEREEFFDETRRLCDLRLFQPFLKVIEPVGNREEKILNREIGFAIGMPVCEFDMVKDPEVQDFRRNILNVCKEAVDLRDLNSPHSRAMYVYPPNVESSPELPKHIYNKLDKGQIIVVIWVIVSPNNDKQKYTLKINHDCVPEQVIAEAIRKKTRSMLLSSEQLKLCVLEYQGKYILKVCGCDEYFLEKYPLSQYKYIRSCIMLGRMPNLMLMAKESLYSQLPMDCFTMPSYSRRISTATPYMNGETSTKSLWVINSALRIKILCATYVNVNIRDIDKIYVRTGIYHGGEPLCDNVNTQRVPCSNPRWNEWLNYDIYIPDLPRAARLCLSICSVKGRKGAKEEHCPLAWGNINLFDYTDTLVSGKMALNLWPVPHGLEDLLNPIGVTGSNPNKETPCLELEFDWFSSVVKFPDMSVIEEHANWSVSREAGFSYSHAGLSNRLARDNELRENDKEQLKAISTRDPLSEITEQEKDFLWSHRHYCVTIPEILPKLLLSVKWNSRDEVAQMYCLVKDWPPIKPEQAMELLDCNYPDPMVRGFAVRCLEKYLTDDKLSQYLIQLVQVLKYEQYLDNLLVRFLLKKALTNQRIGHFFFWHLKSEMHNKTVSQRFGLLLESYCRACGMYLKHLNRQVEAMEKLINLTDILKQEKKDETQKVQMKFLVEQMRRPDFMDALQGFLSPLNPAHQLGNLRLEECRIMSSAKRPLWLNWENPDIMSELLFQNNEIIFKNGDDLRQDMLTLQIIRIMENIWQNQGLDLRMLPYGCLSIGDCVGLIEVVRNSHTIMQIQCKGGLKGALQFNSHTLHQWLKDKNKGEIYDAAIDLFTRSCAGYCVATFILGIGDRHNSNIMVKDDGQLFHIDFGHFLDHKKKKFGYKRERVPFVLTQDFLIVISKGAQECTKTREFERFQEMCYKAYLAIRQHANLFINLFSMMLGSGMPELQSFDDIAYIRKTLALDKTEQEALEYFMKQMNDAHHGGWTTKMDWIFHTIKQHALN
# [28] = molecular target: Phosphatidylinositol 4,5-bisphosphate 3-kinase catalytic subunit alpha isoform (Homo sapiens) (UniProt P42336); details: at 1 µM
# [29] = molecular target: Phosphatidylinositol 4,5-bisphosphate 3-kinase catalytic subunit delta isoform (Homo sapiens) (UniProt O00329); details: at 0.1 µM
# [30] = molecular target: Phosphatidylinositol 4,5-bisphosphate 3-kinase catalytic subunit delta isoform (Homo sapiens) (UniProt O00329); details: at 1 µM
# [31] = molecular target: Phosphatidylinositol 4-kinase beta (Homo sapiens) (UniProt Q9UBF8); details: at 0.1 µM
# Phosphatidylinositol 4-kinase beta (Homo sapiens), sequence (Q9UBF8 2-816 limits assumed): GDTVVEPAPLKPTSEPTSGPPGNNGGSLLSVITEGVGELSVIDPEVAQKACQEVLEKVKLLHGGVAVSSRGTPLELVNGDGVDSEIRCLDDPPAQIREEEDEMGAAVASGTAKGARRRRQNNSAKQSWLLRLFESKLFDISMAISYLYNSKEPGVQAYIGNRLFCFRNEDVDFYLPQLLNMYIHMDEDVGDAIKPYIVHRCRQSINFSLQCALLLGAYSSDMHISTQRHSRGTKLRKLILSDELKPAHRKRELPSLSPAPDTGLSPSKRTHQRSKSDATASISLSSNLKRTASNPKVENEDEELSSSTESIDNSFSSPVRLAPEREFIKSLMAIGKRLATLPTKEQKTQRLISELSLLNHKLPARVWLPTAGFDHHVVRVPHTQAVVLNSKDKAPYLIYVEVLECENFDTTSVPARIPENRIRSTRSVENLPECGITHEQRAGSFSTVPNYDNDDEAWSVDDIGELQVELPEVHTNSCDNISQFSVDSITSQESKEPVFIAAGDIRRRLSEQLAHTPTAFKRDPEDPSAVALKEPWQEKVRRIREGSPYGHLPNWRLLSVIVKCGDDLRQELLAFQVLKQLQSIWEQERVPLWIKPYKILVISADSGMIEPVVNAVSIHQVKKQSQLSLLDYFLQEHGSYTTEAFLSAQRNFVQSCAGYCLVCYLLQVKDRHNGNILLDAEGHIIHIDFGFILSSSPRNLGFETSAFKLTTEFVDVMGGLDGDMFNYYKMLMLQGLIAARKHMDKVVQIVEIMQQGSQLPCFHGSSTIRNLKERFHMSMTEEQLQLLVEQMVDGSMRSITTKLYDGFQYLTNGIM
# [32] = molecular target: Phosphatidylinositol 4-kinase beta (Homo sapiens) (UniProt Q9UBF8); details: at 1 µM
# [33] = molecular target: Sphingosine kinase 1 (Homo sapiens) (UniProt Q9NYA1); details: at 0.1 µM
# [34] = molecular target: Sphingosine kinase 1 (Homo sapiens) (UniProt Q9NYA1); details: at 1 µM
# [35] = molecular target: Sphingosine kinase 2 (Homo sapiens) (UniProt Q9NRA0); details: at 0.1 µM
# [36] = molecular target: Sphingosine kinase 2 (Homo sapiens) (UniProt Q9NRA0); details: at 1 µM
# [37] = molecular target: Casein kinase II subunit alpha (Homo sapiens) (UniProt P68400); details: at 0.1 µM
# [38] = molecular target: Casein kinase II subunit alpha (Homo sapiens) (UniProt P68400); details: at 1 µM
# [39] = molecular target: Inhibitor of nuclear factor kappa-B kinase subunit alpha (Homo sapiens) (UniProt O15111); details: at 0.1 µM
# [40] = molecular target: Inhibitor of nuclear factor kappa-B kinase subunit alpha (Homo sapiens) (UniProt O15111); details: at 1 µM
# [41] = molecular target: Inhibitor of nuclear factor kappa-B kinase subunit beta (Homo sapiens) (UniProt O14920); details: at 0.1 µM
# [42] = molecular target: Inhibitor of nuclear factor kappa-B kinase subunit beta (Homo sapiens) (UniProt O14920); details: at 1 µM
# [43] = molecular target: Inhibitor of nuclear factor kappa-B kinase subunit epsilon (Homo sapiens) (UniProt Q14164); details: at 0.1 µM
# Inhibitor of nuclear factor kappa-B kinase subunit epsilon (Homo sapiens), sequence (Q14164 whole entry): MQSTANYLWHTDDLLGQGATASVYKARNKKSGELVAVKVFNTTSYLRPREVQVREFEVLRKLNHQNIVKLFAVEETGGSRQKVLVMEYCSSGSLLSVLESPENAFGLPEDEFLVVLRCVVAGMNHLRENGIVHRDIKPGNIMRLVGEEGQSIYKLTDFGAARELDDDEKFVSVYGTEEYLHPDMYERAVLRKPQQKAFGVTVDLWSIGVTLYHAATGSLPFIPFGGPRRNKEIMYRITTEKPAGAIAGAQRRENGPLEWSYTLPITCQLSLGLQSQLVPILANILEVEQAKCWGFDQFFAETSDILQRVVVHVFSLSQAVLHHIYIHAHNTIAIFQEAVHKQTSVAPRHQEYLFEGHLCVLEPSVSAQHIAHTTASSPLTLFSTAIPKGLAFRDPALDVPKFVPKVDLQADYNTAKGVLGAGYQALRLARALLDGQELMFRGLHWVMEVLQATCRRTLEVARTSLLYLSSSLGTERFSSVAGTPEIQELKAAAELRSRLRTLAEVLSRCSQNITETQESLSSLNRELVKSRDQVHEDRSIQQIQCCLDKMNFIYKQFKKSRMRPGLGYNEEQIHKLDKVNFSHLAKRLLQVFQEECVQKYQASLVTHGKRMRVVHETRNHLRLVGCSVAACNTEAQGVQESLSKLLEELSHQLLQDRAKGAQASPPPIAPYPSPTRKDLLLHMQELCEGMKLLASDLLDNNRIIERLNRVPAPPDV
# [44] = molecular target: Inhibitor of nuclear factor kappa-B kinase subunit epsilon (Homo sapiens) (UniProt Q14164); details: at 1 µM
# [45] = molecular target: Serine/threonine-protein kinase Nek1 (Homo sapiens) (UniProt Q96PY6); details: at 0.1 µM
# Serine/threonine-protein kinase Nek1 (Homo sapiens), sequence (Q96PY6 whole entry): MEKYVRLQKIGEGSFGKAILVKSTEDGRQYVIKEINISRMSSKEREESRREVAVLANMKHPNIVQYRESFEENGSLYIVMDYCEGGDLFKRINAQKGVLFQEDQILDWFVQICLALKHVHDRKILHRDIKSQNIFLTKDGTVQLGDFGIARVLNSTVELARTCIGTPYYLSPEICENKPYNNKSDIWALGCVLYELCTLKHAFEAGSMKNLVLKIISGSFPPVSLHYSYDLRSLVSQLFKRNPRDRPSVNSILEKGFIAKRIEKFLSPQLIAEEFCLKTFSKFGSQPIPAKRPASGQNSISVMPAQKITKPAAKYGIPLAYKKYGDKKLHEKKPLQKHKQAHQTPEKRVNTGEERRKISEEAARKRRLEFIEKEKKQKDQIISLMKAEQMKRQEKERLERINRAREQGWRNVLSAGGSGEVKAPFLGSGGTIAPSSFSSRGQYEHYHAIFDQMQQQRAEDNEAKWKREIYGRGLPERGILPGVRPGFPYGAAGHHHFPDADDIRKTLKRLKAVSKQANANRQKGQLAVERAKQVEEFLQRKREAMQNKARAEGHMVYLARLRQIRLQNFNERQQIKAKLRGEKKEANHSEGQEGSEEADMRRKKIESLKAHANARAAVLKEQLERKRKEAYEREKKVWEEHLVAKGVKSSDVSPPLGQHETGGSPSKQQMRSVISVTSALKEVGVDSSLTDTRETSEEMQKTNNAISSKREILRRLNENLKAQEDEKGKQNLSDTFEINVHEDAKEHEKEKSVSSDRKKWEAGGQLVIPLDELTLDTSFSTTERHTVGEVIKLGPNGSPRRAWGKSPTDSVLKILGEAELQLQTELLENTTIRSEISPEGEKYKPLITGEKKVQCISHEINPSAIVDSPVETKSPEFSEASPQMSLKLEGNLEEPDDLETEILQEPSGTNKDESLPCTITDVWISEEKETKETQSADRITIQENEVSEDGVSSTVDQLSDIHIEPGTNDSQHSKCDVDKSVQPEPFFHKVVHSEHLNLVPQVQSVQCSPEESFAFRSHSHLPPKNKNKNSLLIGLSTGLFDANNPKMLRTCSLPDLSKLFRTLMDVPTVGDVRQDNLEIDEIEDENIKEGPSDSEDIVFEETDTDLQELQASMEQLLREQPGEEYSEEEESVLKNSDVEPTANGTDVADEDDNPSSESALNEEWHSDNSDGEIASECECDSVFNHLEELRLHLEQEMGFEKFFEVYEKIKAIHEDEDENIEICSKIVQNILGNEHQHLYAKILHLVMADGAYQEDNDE
# [46] = molecular target: Serine/threonine-protein kinase Nek1 (Homo sapiens) (UniProt Q96PY6); details: at 1 µM
# [47] = molecular target: Serine/threonine-protein kinase Nek2 (Homo sapiens) (UniProt P51955); details: at 0.1 µM
# [48] = molecular target: Serine/threonine-protein kinase Nek2 (Homo sapiens) (UniProt P51955); details: at 1 µM
# [49] = molecular target: Serine/threonine-protein kinase Nek6 (Homo sapiens) (UniProt Q9HC98); details: at 0.1 µM
# [50] = molecular target: Serine/threonine-protein kinase Nek6 (Homo sapiens) (UniProt Q9HC98); details: at 1 µM
# [51] = molecular target: Serine/threonine-protein kinase Nek7 (Homo sapiens) (UniProt Q8TDX7); details: at 0.1 µM
# [52] = molecular target: Serine/threonine-protein kinase Nek7 (Homo sapiens) (UniProt Q8TDX7); details: at 1 µM
# [53] = molecular target: Serine/threonine-protein kinase Nek9 (Homo sapiens) (UniProt Q8TD19); details: at 0.1 µM
# [54] = molecular target: Serine/threonine-protein kinase Nek9 (Homo sapiens) (UniProt Q8TD19); details: at 1 µM
# [55] = molecular target: Serine/threonine-protein kinase PLK1 (Homo sapiens) (UniProt P53350); details: at 0.1 µM
# [56] = molecular target: Serine/threonine-protein kinase PLK1 (Homo sapiens) (UniProt P53350); details: at 1 µM
compound,measurement,setting,value
CNC(=O)Oc1cc(C)c(/C=C/c2cncc(C(=O)NC)c2)c(C)c1,inhibition,[1],1.71%
same,inhibition,[2],5.29%
same,inhibition,[3],1.23%
same,inhibition,[4],4.75%
same,inhibition,[5],-0.37%
same,inhibition,[6],1.2%
same,inhibition,[7],0.96%
same,inhibition,[8],3.81%
same,inhibition,[9],3.14%
same,inhibition,[10],2.28%
same,inhibition,[11],1.83%
same,inhibition,[12],2.04%
same,inhibition,[13],3.1%
same,inhibition,[14],2.72%
same,inhibition,[15],1.79%
same,inhibition,[16],1.43%
same,inhibition,[17],3.47%
same,inhibition,[18],3.16%
same,inhibition,[19],1.39%
same,inhibition,[20],2.35%
same,inhibition,[21],0.06%
same,inhibition,[22],2.61%
same,inhibition,[23],0.49%
same,inhibition,[24],1.7%
same,inhibition,[25],-1.34%
same,inhibition,[26],-4.31%
same,inhibition,[27],2.83%
same,inhibition,[28],2.08%
same,inhibition,[29],1.65%
same,inhibition,[30],0.21%
same,inhibition,[31],5.69%
same,inhibition,[32],3.41%
same,inhibition,[33],2.31%
same,inhibition,[34],0.63%
same,inhibition,[35],0.57%
same,inhibition,[36],19.7%
same,inhibition,[37],1.53%
same,inhibition,[38],0.66%
same,inhibition,[39],0.51%
same,inhibition,[40],-0.7%
same,inhibition,[41],3.06%
same,inhibition,[42],1.89%
same,inhibition,[43],2.27%
same,inhibition,[44],0.9%
same,inhibition,[45],2.1%
same,inhibition,[46],1.49%
same,inhibition,[47],2.52%
same,inhibition,[48],4.05%
same,inhibition,[49],-0.26%
same,inhibition,[50],1.16%
same,inhibition,[51],2.46%
same,inhibition,[52],2.99%
same,inhibition,[53],6.95%
same,inhibition,[54],4.01%
same,inhibition,[55],3.92%
same,inhibition,[56],2.75%
